Laboratory results taken from PubChem BioAssay (NCI).
The panel holds about 79,000 compounds, 15% with a hit somewhere; the sample as a whole holds those more often. Activity calls are given as the source filed them. Rule as the data show it: active = growth inhibition above about 70%; inactive = the rest. Where a SMILES comes first, the peptide text is derived from it. The star is where a group is joined. Cbz = O=C(OCc1ccccc1)*

Tests used:
[1] = NCI Yeast Anticancer Drug Screen. Data for the rad50 strain (AID 155);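 also: 0% = growth of vehicle-only cultures of the same strain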; conditions: S. cerevisiae rad50 strain growth inhibition; at 50.0 µM; stronger effect = higher value
Method in brief: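 Relative growth inhibition (compound vs vehicle) was measured in yeast with a defined repair-gene alteration.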

[2] = NCI Yeast Anticancer Drug Screen. Data for the mec2-1 strain (AID 157); conditions: S. cerevisiae mec2-1 strain, at 50.0 µM, stronger effect = higher value
Method in brief: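 Using mec2-1 yeast: add compound, measure growth, express inhibition versus vehicle-treated cultures.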

[3] = NCI Yeast Anticancer Drug Screen. Data for the sgs1 mgt1 strain (AID 161);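 also: 0% = growth of cultures given vehicle only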; conditions: S. cerevisiae sgs1 mgt1 strain, at 50.0 µM, stronger effect = higher value
Method in brief: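 Yeast cells carrying a defined DNA-repair defect were exposed to test compounds. Growth inhibition was measured relative to vehicle-treated controls.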

[4] = NCI Yeast Anticancer Drug Screen. Data for the cln2 rad14 strain (AID 165);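 also: 0% = growth equal to vehicle treated cultures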; conditions: S. cerevisiae cln2 rad14 strain, at 50.0 µM, stronger effect = higher value
Method in brief: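 Yeast strain cln2 rad14, bearing defects in cell cycle control and DNA repair, serves as the test system; values reflect growth inhibition compared with vehicle.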

[5] = NCI Yeast Anticancer Drug Screen. Data for the bub3 strain (AID 167); conditions: S. cerevisiae bub3 mutant strain, at 50.0 µM, stronger effect = higher value
Method in brief: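 Screening used yeast with an engineered genetic alteration affecting cell cycle control. Compound-exposed cultures were compared with vehicle cultures, and reduced growth was taken as inhibition.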

[6] = NCI Yeast Anticancer Drug Screen. Data for the mlh1 rad18 strain (AID 175); conditions: S. cerevisiae mlh1 rad18 strain growth inhibition; at 50.0 µM; stronger effect = higher value
Method in brief: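 Steps: expose repair-defective yeast to compound; measure growth; express inhibition against vehicle-treated controls.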

Measured: growth inhibition

C/C(=N\N=C\N(C)S(=O)(=O)c1ccc(C)cc1)c1ccccc1
inactive: [1] -10.7% | [2] -2.8% | [3] -6.3% | [4] -6.25% | [5] 1.55% | [6] -2.7%

O=C1NC(=S)S/C1=C\c1c(Cl)cccc1Cl
inactive: [1] 56.9% | [2] 19% | [3] 61.1% | [4] 16.9% | [5] 27.9% | [6] 60.4%

O=C(Cn1ccc(=O)[nH]c1=O)Nc1ccc(C(=O)O)c(O)c1
inactive: [1] 0.45% | [2] -43.1% | [3] -24.9% | [4] -45.8% | [5] -31.4% | [6] 0.55%

Nc1nc(N)c(N=O)c(N)n1
inactive: [1] -10.9% | [2] -8.85% | [3] 0.6% | [4] 21% | [5] 3.5% | [6] 15.2%

O=[N+]([O-])c1ccc(CCCn2cnc3c(Cl)ncnc32)c([N+](=O)[O-])c1
inactive: [1] 15% | [2] 0.95% | [3] 7.95% | [4] -1.45% | [5] 1.2% | [6] -10.6%

Cc1ccc2cccc3c2c1CC1(C3=O)S(=O)(=O)OCCOS1(=O)=O
inactive: [1] 9.2% | [2] 4.45% | [3] 20.1% | [4] 14.7% | [5] 39% | [6] -2.3%

BrCC1OCC2(CO1)COC(CBr)OC2 (stereo unspecified)
inactive: [1] -11.2% | [2] 11.3% | [3] -7% | [4] -16% | [5] -6% | [6] -13.2%

O=C(/C=C/c1ccc(O)c(O)c1)OC1C[C@@](O)(C(=O)O)C[C@@H](O)[C@H]1OC(=O)/C=C/c1ccc(O)c(O)c1 (stereo partly specified)
inactive: [1] 17.8% | [2] -14.1% | [3] 21.1% | [4] -2.95% | [5] -6% | [6] 25.9%

CC(=O)Oc1cc(C)ccc1C
inactive: [1] -2.7% | [2] -0.5% | [3] -18.2% | [4] -55.5% | [5] -21.8% | [6] -0.35%

Nc1nc(N)c2nc(C(=O)O)c(C(=O)O)nc2n1
inactive: [1] -20.6% | [2] -8.2% | [3] -11.5% | [4] -15.8% | [5] -19% | [6] -4.2%

CCN(CC)CCNc1nc(N)c(C#N)c(C#N)c1C#N
inactive: [1] 5.8% | [2] -14.4% | [3] -4.55% | [4] 9% | [5] -8.3% | [6] 1.45%

COc1c(NC(=O)c2cccc(C(=O)Nc3cccc([N+](=O)[O-])c3OC)c2)cccc1[N+](=O)[O-]
inactive: [1] -30.6% | [2] -15.8% | [3] -19.9% | [4] -49.1% | [5] -0.7% | [6] -15.5%

NNc1ccc(S(=O)(=O)O)cc1Cl
inactive: [1] 8.35% | [2] -14.4% | [3] 3.05% | [4] 4.7% | [5] 15.7% | [6] 2.45%

Cc1ncc2c[n+]([O-])ccn12
inactive: [1] 6.05% | [2] 10.9% | [3] -4% | [4] -1.25% | [5] 17.4% | [6] 7.8%

O=C(Nc1cccc(Cl)c1)c1ccc(Cl)cc1
inactive: [1] 2.95% | [2] 24.2% | [3] 7.75% | [4] -12.9% | [5] 26.7% | [6] 4.3%

O=C(Nc1ccc(NC(=O)Nc2cc(C(F)(F)F)ccc2Oc2ccc(Cl)c(Cl)c2)cc1)Nc1cc(C(F)(F)F)ccc1Oc1ccc(Cl)c(Cl)c1
inactive: [1] -28.2% | [2] -45.4% | [3] -13.4% | [4] -23.2% | [5] -35.1% | [6] -19.7%

O=C1CN(CCCCl)CC(=O)N2Cc3ccccc3CN12
inactive: [1] -9.05% | [2] 5.3% | [3] -15.7% | [4] -10.1% | [5] -3.7% | [6] -20.1%

COc1c(OC(C)=O)c(Cl)cc(C=O)c1[N+](=O)[O-]
inactive: [1] 47.1% | [2] 28.7% | [3] 30.1% | [4] 22.1% | [5] 22% | [6] 62.5%

CC(C)(C)C(=O)OCN1CCOCC1
inactive: [1] -10.6% | [2] 10.9% | [3] 0.65% | [4] -47.8% | [5] -9.15% | [6] -10.2%

OCCSCc1cc2c(cc1Br)OCO2
inactive: [1] -29.5% | [2] -2% | [3] -11.8% | [4] 19.8% | [5] 12.4% | [6] 2.15%

O=C(Nc1ccc(Cl)cc1)Nc1nnc2nc(CC(=O)c3cccc([N+](=O)[O-])c3Cl)c(=O)[nH]n12
inactive: [1] -9.45% | [2] 11.4% | [3] 2.95% | [4] -0.4% | [5] 5.6% | [6] 9.55%

Oc1cc(CN2CCOCC2)c(O)c(CN2CCOCC2)c1CN1CCOCC1
inactive: [1] 5.25% | [2] 7.45% | [3] 10.3% | [4] 27.4% | [5] -1.05% | [6] -3.3%

COC(=O)C1(C)CCCC2(C)C1CCC13OC1C1(C(C)C)OC1CC23 (stereo unspecified)
inactive: [1] 5.1% | [2] -20.6% | [3] 11.1% | [4] -26.4% | [5] -3% | [6] 8.2%

COc1ccc2cc3[n+](cc2c1O)CCc1cc2c(cc1-3)OCO2
inactive: [1] 6.75% | [2] -22.8% | [3] 19% | [4] 20.6% | [5] 22.2% | [6] 22.9%

CC(O)C1OC(n2cnc3c(=S)nc[nH]c32)C(O)C1O (stereo unspecified)
inactive: [1] 7.5% | [2] 15.7% | [3] 0.6% | [4] -98.1% | [5] -4.85% | [6] -13.3%

O=c1[nH]c2cc(Cl)ccc2nc1/C=C(\O)c1ccc(F)cc1
inactive: [1] 23.1% | [2] 17.6% | [3] 17.2% | [4] 8.2% | [5] -6.3% | [6] 27.4%

CC(NC(=O)C(Cc1ccc(O)cc1)NC(=O)C(C)NC(=O)OCc1ccccc1)C(=O)O (stereo not drawn) (Cbz-Ala-Tyr-Ala-OH; configuration not given here)
inactive: [1] 12.2% | [2] 13.3% | [3] 13.7% | [4] -4.25% | [5] -5.8% | [6] 16.9%

CCS(=O)(=O)C(S(C)(=O)=O)S(=O)(=O)C(C)C (stereo unspecified)
inactive: [1] -1.65% | [2] 31.6% | [3] 8.45% | [4] -9.15% | [5] 26.8% | [6] 14%

C=CCSS/C=C/CS(=O)CC=C (stereo unspecified)
inactive: [1] 22.6% | [2] 54% | [4] 32% | [6] -19.3%
active: [3] 75.3% | [5] 78.3%

COc1ccc(C(=O)/C=C/c2ccc(OCCCCCCCCCCOc3ccc(/C=C/C(=O)c4ccc(OC)cc4)cc3)cc2)cc1
inactive: [1] -14.2% | [2] -14.8% | [3] -17% | [4] -15.2% | [5] -30.4% | [6] -17.4%

CSCCC(NC(=O)NS(=O)(=O)c1ccc(C)cc1)C(=O)O (stereo unspecified)
inactive: [1] -4.3% | [2] -16.1% | [3] -2.3% | [4] 20.2% | [5] 6.45% | [6] 9.55%

NNC(=O)/C(=C/c1ccc(Cl)cc1Cl)NC(=O)c1ccccc1
inactive: [1] 45% | [2] 35.3% | [3] 39.3% | [4] 60.4% | [5] 66.8% | [6] 54.5%

Cc1ccccc1NC(=O)C(=O)C(C#N)c1ccc(Cl)cc1Cl (stereo unspecified)
inactive: [1] -19.3% | [2] 6% | [3] 24.8% | [4] -19.6% | [5] 7.3% | [6] 19.9%

COC(=O)C1CC/C(=N\Nc2ccc([N+](=O)[O-])cc2[N+](=O)[O-])CC1C(=O)OC (stereo unspecified)
inactive: [1] 10.2% | [2] -5.75% | [3] -8.75% | [4] -1.65% | [5] 5.2% | [6] 19.6%

COc1ccc(-c2nnc(Cl)o2)cc1
inactive: [1] -1.95% | [2] 14.8% | [3] -6.75% | [4] -25.9% | [5] -21.1% | [6] -0.5%

c1coc(CNc2ncnc3nccnc23)c1
inactive: [1] -16.9% | [2] -4.35% | [3] -15.6% | [4] -20.2% | [5] -32.5% | [6] -4.45%

CCCCC(=O)N/N=C\c1cc(Cl)ccc1[N+](=O)[O-]
inactive: [1] 17.6% | [2] 1.6% | [3] -6.65% | [4] 33.2% | [5] 7.7% | [6] 1.05%

CN(C)C(=O)C1C2CCCC(CC2)C1C(=O)N(C)C (stereo unspecified)
inactive: [1] 13.7% | [2] 19.6% | [3] 21.2% | [4] 20.5% | [5] 18% | [6] 20.2%

Cc1ccc(S(=O)(=O)NC(=O)Nc2c(-c3nc4ccccc4s3)[n+]([O-])c3ccccc3[n+]2[O-])cc1
inactive: [1] 27.8% | [2] 5.5% | [3] 15.2% | [4] 30.4% | [5] 10.1% | [6] 18.9%

Cc1c(C(=O)O)c2ccccc2[nH]c1=O
inactive: [1] -2.85% | [2] -1.25% | [3] 2.85% | [4] -40% | [5] -13.2% | [6] 2.5%

CCc1cc2c(c3c1CCCC3=O)CC1(Cc3ccc(C(=O)OC)cc3C1)C2 (stereo unspecified)
inactive: [1] -8.05% | [2] -28.9% | [3] -7.6% | [4] -20.6% | [5] -8.95% | [6] -39.7%
